# High-throughput results: PubChem BioAssay, National Center for Advancing Translational Sciences (NCATS)
# Rows were chosen to be rich in hits. Some 7.5% of all compounds tested hit in one or more screens of this group.
# Rab9 prom act = activates the Rab9 promoter. hit rate 2.8% among 320,000. AID 485297. Potency, µM (doses to about 9.22 µM), for inactives: at the highest dose activation, negative = inhibition, usual class: activators. Huh7 Rab9 promoter-luciferase reporter, luminescence, 24 h; note: % of control where 0% means no effect; nearly all actives have a fitted effect of over 60% in size
#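 Quantitative HTS format; Huh7 Rab9-luciferase reporter cells (1500/well) receive compound 2 h post-plating, incubate 24 h at 37 °C, then get luciferase reagent for 10 min before luminescence reading.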
# ELG1 genotoxic = genotoxicity induction in ELG1-luciferase HEK293T cells; HEK293T ELG1-luciferase reporter, luminescence, 16 h; Potency, µM (top dose mostly 46 µM), inactives show top-dose activity change, positive = activation, most hits filed as activators; hit rate 1.3% among 330,000; AID 504466; note: % of control where 0% means no effect; nearly all actives have a fitted effect of over 60% in size
#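 Screening used a luciferase reporter fused to human ELG1 in HEK293T cells. Luminescence was read on a CCD plate imager after 16 hr exposure and 30 min ONE-Glo incubation.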
# FLuc modulator = counter-screen for miR-21 project: firefly luciferase inhibitors or activators | Potency, µM (top dose mostly 57.5 µM), without a hit: at the top dose activity change, negative = inhibition, usual class: inhibitors | purified FLuc, Km substrates, luminescence inhibition | P08659 | hit rate 6.9% among 360,000 | AID 588342;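 note: plate controls were vehicle for no effect and reference inhibitor for full effect; nearly all actives have a fitted effect of over 55% in size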
# Target sequence (P08659 whole entry, looked up): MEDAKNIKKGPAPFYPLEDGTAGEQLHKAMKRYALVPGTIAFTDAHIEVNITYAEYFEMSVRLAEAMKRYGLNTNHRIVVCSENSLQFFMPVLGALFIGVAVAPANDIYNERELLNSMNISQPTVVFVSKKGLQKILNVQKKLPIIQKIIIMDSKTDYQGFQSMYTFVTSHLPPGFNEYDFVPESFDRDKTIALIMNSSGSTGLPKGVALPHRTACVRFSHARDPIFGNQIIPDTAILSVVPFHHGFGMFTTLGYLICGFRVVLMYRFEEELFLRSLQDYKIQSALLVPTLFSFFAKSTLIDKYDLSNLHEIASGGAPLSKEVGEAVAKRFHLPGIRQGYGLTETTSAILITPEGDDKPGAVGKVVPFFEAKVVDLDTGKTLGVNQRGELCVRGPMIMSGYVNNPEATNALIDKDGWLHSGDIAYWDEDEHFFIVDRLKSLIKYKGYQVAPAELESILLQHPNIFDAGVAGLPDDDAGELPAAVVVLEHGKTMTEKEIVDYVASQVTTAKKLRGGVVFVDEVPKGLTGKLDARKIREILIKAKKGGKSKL
#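 Purified P. pyralis luciferase, 10 nM final, with Km-level 10 uM D-luciferin and 10 uM ATP in 50 mM Tris acetate pH 7.5, 10 mM Mg acetate, 0.01% Tween-20, 0.05% BSA; 6-point qHTS titration about 60 µM downward; luminescence read.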
# KinaseGlo FLuc = counter-screen: inhibitors of Kinase-Glo firefly luciferase. Potency, µM (series often up to 38.3 µM), inactives show top-dose activity change, negative = inhibition, hits mostly inhibitors. hit rate 0.28% among 200,000. Kinase-Glo luciferase, ATP luminescence, 8 min. Q27757. AID 1379; note: % is set by controls: 0 for no effect and ±100 for the full control effect; nearly all actives have a fitted effect of over 60% in size
#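 Recombinant Kinase-Glo luciferase, 10 uM ATP (linear range), luciferin; imidazole pH 7.2 / KCl / MgCl2 / Tween / BSA buffer; 8 min RT; luminescence.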
# NPC1 promoter act = NPC1 promoter activation; Potency, µM (titrated, usually from 9.22 µM), for inactives: top-dose activation, usual class: activators; AID 485313; hit rate 2.4% among 320,000; Huh7 NPC1 promoter luciferase reporter, 24 h; note: % of control where 0% means no effect; nearly all actives have a fitted effect of over 60% in size
#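 Stably transfected Huh7 (NPC1 promoter→luciferase), 1500 cells/well in Opti-MEM + 10% FBS, 2 h settle, then compound 24 h at 37 °C. Luminescence after 10 min with Amplite reagent.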
# SMN2 splice up = SMN2 splice variant enhancement. HEK293 SMN2-luciferase splicing reporter, luminescence, 30-36 h. AID 1458. hit rate 2.8% among 210,000. Potency, µM (titrated, usually from 46.1 µM), for the others: at the highest dose activity change, positive = activation, usual class: activators; note: % of control where 0% means no effect; nearly all actives have a fitted effect of over 55% in size
#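 HEK293 cells carry an SMN2 minigene-luciferase reporter in which exon 7 inclusion puts luciferase in frame. Cells were seeded at 2000 cells/well, attached for 10-12 hours, then exposed to compounds for 30-36 hours at 37C before ONE-Glo luminescence.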
# Starred values were filed as active, the others as inactive; ? = inconclusive; . = no result shown; [ ] = remark or other dose. Calls come from the whole dose curve; as a rule, active = well fitted curve in the direction sought with a large enough effect; inconclusive = small, poorly fitted or top-dose-only effect, or another doubt; inactive = no such curve, though single readings can be large; an effect the other way counts as inactive or inconclusive. Potency is the fitted concentration of half-maximal effect.
SMILES,Rab9 prom act,ELG1 genotoxic,FLuc modulator,KinaseGlo FLuc,NPC1 promoter act,SMN2 splice up
CCOC(=O)N/N=C/c1ccccc1F,2.8µM*,28%,?,-6%,2.5µM*,?
C/C(=N\NC(=O)c1cccc(N/N=C(\C)c2ccccc2)c1)c1ccccc1,?,13%,13µM*,1%,?,20µM*
COc1ccc(-n2nc([N+](=O)[O-])c(=NCc3ccc4c(c3)OCO4)n2O)cc1,?,?,?,-2%,2.2µM*,?
CCC(C)NCCOCCSc1ccc(Cl)cc1 (stereo not given),-3%,-1%,1%,0%,1%,-4%
O=c1c2c3c(sc2ncn1/N=C/c1cccnc1)CCCC3,22%,10%,15µM*,-2%,-1%,8%
COC(=O)N1CCC[C@@]2(CCN(c3ccccn3)C2)C1,.,.,.,-1%,.,3%
Cc1ccc(C(=O)NCCSC(C)(C)C)cc1,0.56µM*,1.8µM*,?,-7%,0.5µM*,10µM*
Clc1ccccc1-c1nc(-c2cccnc2)no1,.,.,3µM*,-11%,.,11µM*
Clc1ccc(OCCn2cnc3ccccc32)c(Cl)c1,?,?,27µM*,-1%,?,21%
Cc1[nH]c2c(ccc3cccnc32)c1C,18%,5%,24µM*,.,11%,.
COC(=O)[C@H]1C[C@@H]1[C@H](NC(C)=O)c1ccccc1,.,.,.,-2%,.,9%
Cc1nnc(SCc2nnc(-c3ccccc3Br)o2)n1-c1ccccc1,-1%,1%,-14%,0%,-1%,-11%
Cc1ccc(Cl)cc1NC(=O)Cn1nnc2sc3c(c2c1=O)CCC(C(C)(C)C)C3 (stereo not given),.,.,0%,.,.,-3%
c1cncc(-c2csc(-c3cccnc3)n2)c1,1%,-9%,?,.,-5%,.
CC1CCc2sc(-c3n[nH]c(=S)o3)cc2C1 (stereo not given),?,?,6.7µM*,3%,?,10µM*
COc1cccc2c1Oc1ncccc1N(C(=O)CCC(=O)NCCC(C)C)C2,.,.,-2%,.,.,.
Cc1c(NC(=O)C(C)OC(=O)/C=C/c2ccc3c(c2)OCO3)c(=O)n(-c2ccccc2)n1C (stereo not given),7%,8%,15µM*,-2%,0%,7%
COc1ccc(CCNC(=O)COC(=O)c2cccs2)cc1,3%,2%,1%,.,-3%,.
CC1CN(c2c(F)c(N)c3c(=O)c(C(=O)O)cn(C4CC4)c3c2F)CC(C)N1 (stereo not given),.,.,.,-2%[39.9 µM],.,.
Cc1cc(C)nc(NC(=NCCc2c[nH]c3ccccc23)NC(=O)c2ccco2)n1,-3%,-24%,0%,0%,9%,-14%
CCn1c(CN2CCN(C)CC2)nc2cc(NC(=O)c3cc(OC)c(OC)c(OC)c3)ccc21,.,.,-2%,.,.,.
CC(=O)COc1ccc2c(c1C)O/C(=C\c1ccco1)C2=O,?,?,5.4µM*,.,?,.
CCOc1ccc(C(=O)Nc2ccc(N3CCCC3)cc2)cc1,0%,4%,?,0%,0%,-7%
Fc1ccc(-n2ncc3c(Nc4ccc5c(c4)OCCO5)ncnc32)cc1,.,.,17µM*,.,.,.
N/C(=N\OC(=O)COc1cc(Cl)c(Cl)cc1Cl)c1ccncc1,?,18µM*,13µM*,3%,?,14µM*
SMILES,Rab9 prom act,ELG1 genotoxic,FLuc modulator,KinaseGlo FLuc,NPC1 promoter act,SMN2 splice up
Cc1ccc(C)c(OCCC(=O)OCC(=O)Nc2ccc(Cl)cn2)c1,-2%,-1%,0%,.,-4%,.
CC(=Nc1ccc(Br)cc1)c1sc2ccccc2c1O,3.2µM*,3.7µM*,1.3µM*,.,3.2µM*,.
COc1ccc(C(=O)/C=C/Nc2cccc(C)n2)cc1OC,2µM*,?,3.8µM*,-5%,2.2µM*,13µM*
Cc1cc(C)c2c(N)c(C(=O)Nc3ccc([N+](=O)[O-])cc3)sc2n1,0.79µM*,?,-3%,.,0.5µM*,.
CCc1ccc(NC(=O)c2ccccc2SC)cc1,?,?,15µM*,-12%,?,?
CCOC(=O)C1CCN(C(=O)C2CCN(c3nnc(-n4cccc4)s3)CC2)CC1,-1%,1%[9.26 µM],-8%,.,0%,.
Cc1ccc(OCC(=O)Nc2ccc(O)c(C(=O)O)c2)cc1C,1%,2%,17µM*,3%,1%,-4%
COc1cc(C)ccc1OCC(=O)Nc1ccc2c(c1)OCO2,2.8µM*,?,7.6µM*,.,?,.
O=C(/C(=C/O)N=Nc1cccc(C(F)(F)F)c1)c1ccccc1,9%,-3%,?,0%,0%,-87%
O=C(Nc1cc(C(=O)N2CCN(c3ccccc3O)CC2)ccc1Cl)c1cccs1,4%,-3%,2%,.,0%,.
CC(=O)c1cccc(NC(=O)CC2S/C(=N/N=C/c3ccccc3)NC2=O)c1 (stereo not given),-3%,5%,-2%,-1%,-1%,-7%
COc1cccc(OC(=O)c2cc3ccccc3oc2=O)c1,-3%,11%,13µM*,-7%,2%,-3%
CCc1ccc(CNC(=O)Cc2ccc(NC(=O)C3=C(C)OCCS3)cc2)cc1,10%,?,2.4µM*,.,?,.
OCCc1ccc(O)c(-n2nc3ccccc3n2)c1,26%,?,15µM*,.,23%,.
COc1cccc([C@@H]2Oc3ccc(OC)cc3C[C@H]2OC(=O)N[C@H](C)C2CCCCC2)c1,.,.,.,0%,.,3%
Cc1cc(C)cc(NC(=O)CSc2nnc(-c3ccccc3C)o2)c1,?,13%,.,1%,?,18%
Cc1ccc(C(=O)NCc2ccc(F)cc2)cc1NC(=O)c1nsc2ccccc12,.,.,-18%,.,.,.
O=C(c1nn(-c2ccccc2)c(=O)c2ccccc12)N1CCN(c2ncccn2)CC1,0%,-6%,-1%,4%,-1%,-10%
COC(=O)C(CC(=O)c1ccccc1)CC(=O)c1ccccc1,0%[1.84 µM],12%,?,.,15%,.
CN(CC(=O)Nc1ccccc1C(=O)NC1CC1)Cc1cccs1,-7%,-2%,0%,.,0%,.
Cc1cnc(=O)[nH]c1SCc1cccc([N+](=O)[O-])c1,6%,1%,-4%,.,-4%,.
Cc1onc(-c2ccccc2)c1C(=O)Nc1ncc([N+](=O)[O-])s1,-19%,-39%,-20%,.,-11%,.
CC(O)c1cccc(NC(=O)CCCc2ccccc2)c1 (stereo not given),29%,4%,-13%,-5%,10%,.
CCc1ccc(NC(=O)CCn2nc(-c3ccccc3OC)c3c(C)cc(C)nc32)cc1,.,.,?,.,.,-1%
O=C(O/N=C1\CCCc2ccccc21)c1ccc(F)cc1,-4%,?,0.21µM*,-16%,7%,12%
COc1ccc(C2CC2/C(=N/OC(=O)c2cccs2)c2ccccc2)cc1 (stereo not given),?,?,12µM*,-2%,?,?
Cc1ccccc1C(=O)Nc1cccc(C(=O)N/N=C/c2cc(Cl)cc([N+](=O)[O-])c2O)c1,1%,14%,21µM*,.,1%,.
